Measurements taken from PubChem BioAssay (NCATS).
Records with an inconclusive call do not appear. Where a call stands in place of a potency, no number is given. The source made the active and inactive calls. The call rests on the fitted dose curve; tested in HEK293 reporter line.

Experiment: qHTS for Inhibitors of the Functional Ribonucleoprotein Complex (vRNP) of Lassa (LASV) Arenavirus: LASV Primary Screen - GLuc reporter signal (AID 1347082); further: nearly all actives have a fitted effect of over 60% in size
Conditions: LASV minigenome vRNP, Gaussia luciferase reporter; series mostly up to 57.5 µM

SMILES | Potency
c1ccc(-c2ccc(C(c3ccccc3)n3ccnc3)cc2)cc1 (stereo not drawn) | inactive
COCCOC(=O)C1=C(C)NC(C)=C(C(=O)OC/C=C/c2ccccc2)C1c1cccc([N+](=O)[O-])c1 (stereo not drawn) | inactive
COc1ccc(/C=C/C(=O)c2ccc(OC)cc2OC)cc1 | inactive
CC(=O)Oc1ccc(C2(c3ccc(OC(C)=O)cc3)C(=O)Nc3ccccc32)cc1 | inactive
CC(=C(CCOC(=O)C(C)C)SSC(CCOC(=O)C(C)C)=C(C)N(C=O)Cc1cnc(C)nc1N)N(C=O)Cc1cnc(C)nc1N | inactive
CC(C)=CCNc1ncnc2c1ncn2[C@@H]1O[C@H](CO)[C@@H](O)[C@H]1O | inactive
OC[C@H]1O[C@@H](n2cnc3c(=S)nc[nH]c32)[C@H](O)[C@@H]1O | inactive
COc1ccc([C@@H]2Sc3ccccc3NC(=O)[C@@H]2O)cc1 | inactive
Nc1nc2ccccc2n1Cc1ccc(F)cc1 | inactive
NC(=O)C1(N2CCCCC2)CCN(CCCN2c3ccccc3CCc3ccc(Cl)cc32)CC1 | inactive
Cc1ccc2c(Br)cc(Br)c(O)c2n1 | inactive
CN1CCCC(CC2c3ccccc3Sc3ccccc32)C1 (stereo not drawn) | inactive
C[C@H]1[C@H]2CC[C@H]3[C@@H]4CC=C5C[C@@H](N(C)C)CC[C@]5(C)[C@H]4CC[C@]23CN1C | inactive
CCOC(=O)C1=C(C)NC(C)=C(C(=O)OCC)C1c1ccccc1/C=C/C(=O)OC(C)(C)C | inactive
C=CCNc1nc(NCC=C)nc(N2CCN(C(c3ccc(F)cc3)c3ccc(F)cc3)CC2)n1 | inactive
CCCCOc1cc(C(=O)NCCN(CC)CC)c2ccccc2n1 | inactive
Cc1nc2n(c(=O)c1CCN1CCC(C(=O)c3ccc(F)cc3)CC1)CCS2 | inactive
CCNC(=O)N1CCN(CCCC(c2ccc(F)cc2)c2ccc(F)cc2)CC1 | inactive
CCN(CC)CCOc1ccc2c(c1)C(=O)c1cc(OCCN(CC)CC)ccc1-2 | inactive
O=C(Nc1ncc([N+](=O)[O-])s1)c1cccs1 | inactive
CN(C)CCn1nnnc1SCC1=C(C(=O)O)N2C(=O)[C@@H](NC(=O)Cc3csc(N)n3)[C@H]2SC1 | inactive
COC(=O)Nc1nc2ccc(Sc3ccccc3)cc2[nH]1 | inactive
C[C@@H](C1=C(CCN(C)C)Cc2ccccc21)c1ccccn1 | inactive
